Anthrax LF inh2 = blocks Bacillus anthracis lethal factor protease | AID 588501 | multiplex microsphere protease cleavage assay, LF | 0.12% of 360,000 active | inhibition, % at 10 µM; note: plate controls were buffer without enzyme for full effect and enzyme alone for no effect
Target sequence (P15917 whole entry, looked up): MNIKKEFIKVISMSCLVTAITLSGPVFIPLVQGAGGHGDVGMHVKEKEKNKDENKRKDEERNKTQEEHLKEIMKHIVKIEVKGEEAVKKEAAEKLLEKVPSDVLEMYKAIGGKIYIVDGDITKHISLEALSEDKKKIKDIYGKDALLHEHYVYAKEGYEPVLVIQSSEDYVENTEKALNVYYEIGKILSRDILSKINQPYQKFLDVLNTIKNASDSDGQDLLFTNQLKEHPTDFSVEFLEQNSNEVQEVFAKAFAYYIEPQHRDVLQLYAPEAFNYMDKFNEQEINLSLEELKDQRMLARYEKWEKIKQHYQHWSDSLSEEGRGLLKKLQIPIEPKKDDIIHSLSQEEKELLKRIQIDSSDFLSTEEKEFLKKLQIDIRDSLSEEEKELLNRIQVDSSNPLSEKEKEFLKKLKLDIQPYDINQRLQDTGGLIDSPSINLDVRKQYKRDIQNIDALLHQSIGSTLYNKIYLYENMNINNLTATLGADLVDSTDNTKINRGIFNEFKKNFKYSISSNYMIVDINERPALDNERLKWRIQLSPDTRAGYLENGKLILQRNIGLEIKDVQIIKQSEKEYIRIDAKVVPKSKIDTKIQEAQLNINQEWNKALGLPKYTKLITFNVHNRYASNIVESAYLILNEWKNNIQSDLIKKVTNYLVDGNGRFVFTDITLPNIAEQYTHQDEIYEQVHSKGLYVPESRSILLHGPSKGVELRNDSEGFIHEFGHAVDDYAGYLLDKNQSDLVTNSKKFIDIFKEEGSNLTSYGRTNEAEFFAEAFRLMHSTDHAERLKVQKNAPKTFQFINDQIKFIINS
Bead autofluor = compound fluorescence in toxin protease inhibitor counterscreen. 3.1% of 360,000 active. compound autofluorescence counterscreen, microsphere flow cytometry; active compounds read high. fluorescence intensity (concentration not given with the values). AID 624483; in the data active = fluorescence intensity above about 16000; inconclusive = no clear call, values can overlap the other calls
BoNT F protease = BoNT F light chain protease inhibition. Multiplex microsphere protease cleavage assay, flow cytometry. inhibition, % at 10 µM. 0.22% of 360,000 active. AID 588497; in the data active = inhibition above about 35%, passing the limit was not always enough; inconclusive = no clear call, values can overlap the other calls; note: plate controls were buffer without enzyme for full effect and enzyme alone for no effect
3CLpro inhibitor = SARS-CoV 3CLpro protease inhibition. inhibition, % at 6 µM. 0.14% of 290,000 active. P0C6X7. recombinant SARS-CoV 3CLpro, quenched FRET peptide cleavage. AID 1706; in the data active = inhibition above about 12%
BoNT A protease = blocks Botulinum neurotoxin A light chain protease; multiplex microsphere protease substrate cleavage, flow cytometry; inhibition, % at 10 µM; 0.17% of 360,000 active; note: plate controls were buffer without enzyme for full effect and enzyme alone for no effect
* = called active by the depositor; ? = inconclusive; . = no result given. Rows were chosen to be rich in hits. Some 3.5% of all compounds tested hit in one or more screens of this group. Cut-off read from the data, not from the text of the source, unless noted: active = inhibition above about 30%; inconclusive = no clear call, values can overlap the other calls; inactive = below that.

SMILES | Anthrax LF inh2 | Bead autofluor | BoNT F protease | 3CLpro inhibitor | BoNT A protease
CC(C)(C)c1ccc(C(=O)Nc2ccc(C(=O)N3CCOCC3)cc2)cc1 | -3 | 5442 | -1 | -6 | 0
CCC(=O)Oc1ccc(C(=O)Nc2ccc3c(c2)C(=O)N(C2CCCCC2)C3=O)cc1 | -4 | 19149* | 4 | -2 | 3
CCc1ccc2c(c1)CCCN2C(=O)c1ccccc1C(=O)O | -1 | 19882* | -4 | 1 | 4
O=C(Oc1c(-c2ccccc2)c(=O)n2c3c(cccc13)CC2)c1ccccc1 | -10 | 4779 | -38 | -1 | -11
COc1cccc(COC(=O)c2ccc3c(=O)n4c(nc3c2)CCC4)c1OC | -1 | 5829 | -1 | . | 3
COc1ccc(Cc2nnc(SCC(=O)NCCc3ccccc3)o2)cc1 | -1 | 21339* | -7 | 4 | ?
CN1CCN(c2ccc([N+](=O)[O-])c(-n3nc(-c4ccccc4)c4ccccc4c3=O)c2)CC1 | -4 | 4615 | -9 | 1 | 1
O=C(OCCN1C(=O)c2cccc3c(N4CCOCC4)ccc(c23)C1=O)c1ccccc1Cl | 15 | 3728 | 8 | -5 | 37*
Cn1c(=O)c2c(ncn2CC(=O)OCC(=O)NC2CCCc3ccccc32)n(C)c1=O (configuration not stated) | -4 | 22870* | -3 | -3 | ?
CCCCn1c(SCC(=O)Nc2cc(C)on2)nc2ccccc2c1=O | -1 | 23871* | -2 | -2 | -2
COc1ccccc1OCc1nnc(SCC(=O)N2CCCC2)o1 | 2 | 3915 | 13 | -2 | 2
CCN=c1scc(-c2ccco2)n1/N=C/c1ccc(O)cc1 | -4 | 6195 | -10 | -3 | 0
O=S(=O)(NN=C1CCCCCCC1)c1ccccc1 | -5 | 3893 | 5 | . | 0
O=C(O)c1ccnc(Cl)c1 | -1 | 2662 | -5 | 0 | -1
CCn1c(SCC(=O)N2CCCc3ccccc32)nnc1-c1cccs1 | -2 | 16895* | -5 | -2 | -2
COC(=O)C(Cc1cnc[nH]1)NC(=O)C1CCC(=O)N1 (configuration not stated) | -3 | 22414* | 3 | 3 | ?
CN1CCC(N(C)CC(=O)Nc2ccccc2N2CCOCC2)CC1 | -3 | 3905 | ? | 3 | 0
CC(C)C(=O)Nc1ccc(NC(=O)c2cc3ccccc3o2)cc1 | -3 | 22449* | -5 | 5 | -2
CCN(Cc1ccccc1)S(=O)(=O)c1c(N)n(C)c(=O)n(C)c1=O | 0 | 5826 | 1 | -2 | 0
COC(=O)c1sc(N)c(C(=O)OC)c1COC(=O)C1CC(=O)N(Cc2ccco2)C1 (configuration not stated) | 0 | 21636* | 1 | 4 | 2
Cc1csc(SCC(=O)Nc2ccc(S(=O)(=O)N3CCCC3)cc2)n1 | 2 | 10511 | 0 | -1 | 0
Cc1ccccc1CCNC(=O)C1CCN(S(=O)(=O)c2ccc(-n3cnnn3)cc2)CC1 | -3 | 3628 | 2 | -3 | 0
COc1ccc(NC(=O)c2cccnc2N2CCCCC2)cc1 | -2 | 2444 | 2 | -3 | 0
COc1ccc(N/C=C(\C#N)c2nc3ccccc3n2C)c(OC)c1 | -1 | 18044* | -9 | -1 | -3
C=CCNCCCCOc1ccc(C)cc1[N+](=O)[O-] | 2 | 4187 | 8 | 4 | 1
SMILES | Anthrax LF inh2 | Bead autofluor | BoNT F protease | 3CLpro inhibitor | BoNT A protease
COc1ccc2[nH]c3c(c2c1)[C@@H]1CCN2C(=O)CCC[C@H](C3)[C@H]12 | 3 | 3085 | -2 | -5 | 0
Cc1cccc(N2C(=O)CC(N3CCN(C(=O)c4ccccc4)CC3)C2=O)c1 (configuration not stated) | -1 | 23162* | 0 | -4 | 0
Cc1ccc(/C=C/C(=O)Nc2nnc(SCc3ccc(C#N)cc3)s2)o1 | 0 | 2680 | -2 | 3 | -1
Cc1onc(-c2ccccc2)c1C(=O)OCC(=O)Nc1ccc2c(c1)OCO2 | -2 | 19429* | 2 | -1 | 2
O=C(Cn1cc([N+](=O)[O-])cn1)Nc1ccn(Cc2c(F)c(F)c(F)c(F)c2F)n1 | -1 | 22598* | -1 | 2 | 0
O=C(NCc1cccs1)C1CCN(S(=O)(=O)c2cccc3cccnc23)CC1 | -12 | 4044 | -2 | . | 0
Cc1ccc(Nc2cc(=O)[nH]c(=O)[nH]2)cc1Cl | 1 | 4485 | -3 | 5 | -1
C[C@@]12C(=O)N(Cc3ccccc3)CC(=O)N1[C@H]1c3ccccc3OC[C@@H]1[C@@H]2c1ccccc1 | 5 | 4305 | 5 | . | -1
Cc1ccc(CSCCNC(=O)CSCc2ccc([N+](=O)[O-])cc2)cc1 | -3 | 20785* | -3 | 1 | 0
CCn1cc(/C=C(/C#N)S(=O)(=O)c2ccccc2)cn1 | -2 | 23211* | -3 | 1 | -1
N[C@@H](Cc1c[nH]c2ccccc12)c1nnc(SCc2ccccc2F)o1 | -1 | 22370* | -4 | 0 | 1
Cc1ccc(S(=O)(=O)CC(=O)N2CCOCC2)cc1 | 2 | 4513 | 4 | 3 | 0
Oc1ccc(N=Cc2ccc(-c3cccs3)s2)cc1 | -1 | 16163* | -2 | -3 | 1
CN(C)c1ccc(/C=C(\C#N)C(=O)Nc2nc3c(s2)CCN(Cc2ccccc2)C3)cc1 | 8 | 10915 | 58* | -1 | 16
CCCCCCCC(=O)NNC(=O)c1ccc([N+](=O)[O-])cc1 | -2 | 24645* | -5 | -2 | -4
COc1cccc(NC(=O)c2cc(Cl)nnc2Cl)c1 | 1 | 2819 | 0 | 7 | 0
COc1ccc(-c2nc(CS(=O)(=O)CC(=O)NCCc3cc(OC)ccc3OC)c(C)o2)cc1 | -3 | 17109* | -2 | 11 | -2
CC(=O)Nc1ccc(NC(=O)C(C)Sc2nc3nc(C)cc(C)n3n2)cc1 (configuration not stated) | 2 | 5833 | ? | . | 2
S=c1[nH]nc(C2CCCCC2)n1/N=C/C=C/c1ccccc1 | 0 | 22815* | -3 | 11 | ?
O=C(O)c1ncc(-c2ccccc2)cn1 | -5 | 17752* | -9 | 3 | -4
CCOC(=O)C(CC)n1cnc2c(nnn2-c2ccc(C)cc2)c1=O (configuration not stated) | -6 | 15626 | 2 | 1 | 2
CCC(=O)Nc1nnc(Cc2ccccc2)s1 | -5 | 9909 | -4 | -5 | 0
Cc1ccc(NC(=O)Cn2cnc3sc(C(=O)NCc4ccco4)c(C)c3c2=O)cc1Cl | -6 | 21778* | 4 | 1 | 4
CSCCC1NC2(C(=O)Nc3c(Cl)cccc32)[C@@H]2C(=O)N(C3CCCC3)C(=O)[C@H]12 (some centres not stated) | -2 | 21812* | 2 | 3 | 2
CNS(=O)(=O)c1ccc(OC)c(-c2nnc3c4ccccc4c(C)nn23)c1 | 3 | 2635 | -3 | 1 | 0
CC(C)n1c(CCCO)nc2ccccc21 | -1 | 24524* | -8 | -2 | -4
CC(C)CCNC(=O)CCSCCC(=O)NCCC(C)C | 0 | 2618 | -4 | 0 | -1

Screens as filed in PubChem BioAssay.
